Hits are enriched below; roughly 12% of the tested compounds scored in any of these assays.
JMJD2A Tudor = blocks the human JMJD2A Tudor domain; O75164; AlphaScreen JMJD2A-Tudor / H3K4me3 peptide binding; Potency, µM (top dose mostly 114 µM), inactives show top-dose activity change, negative = inhibition, usual class: inhibitors; 390,000 compounds, 4.4% hits; AID 504339; further: potency means the concentration at half of the fitted maximal effect; on the % scale 0 is the no-effect control and ±100 the full control effect; nearly all actives have a fitted effect of over 50% in size
Target sequence (O75164 whole entry, looked up, the tested form may be a part): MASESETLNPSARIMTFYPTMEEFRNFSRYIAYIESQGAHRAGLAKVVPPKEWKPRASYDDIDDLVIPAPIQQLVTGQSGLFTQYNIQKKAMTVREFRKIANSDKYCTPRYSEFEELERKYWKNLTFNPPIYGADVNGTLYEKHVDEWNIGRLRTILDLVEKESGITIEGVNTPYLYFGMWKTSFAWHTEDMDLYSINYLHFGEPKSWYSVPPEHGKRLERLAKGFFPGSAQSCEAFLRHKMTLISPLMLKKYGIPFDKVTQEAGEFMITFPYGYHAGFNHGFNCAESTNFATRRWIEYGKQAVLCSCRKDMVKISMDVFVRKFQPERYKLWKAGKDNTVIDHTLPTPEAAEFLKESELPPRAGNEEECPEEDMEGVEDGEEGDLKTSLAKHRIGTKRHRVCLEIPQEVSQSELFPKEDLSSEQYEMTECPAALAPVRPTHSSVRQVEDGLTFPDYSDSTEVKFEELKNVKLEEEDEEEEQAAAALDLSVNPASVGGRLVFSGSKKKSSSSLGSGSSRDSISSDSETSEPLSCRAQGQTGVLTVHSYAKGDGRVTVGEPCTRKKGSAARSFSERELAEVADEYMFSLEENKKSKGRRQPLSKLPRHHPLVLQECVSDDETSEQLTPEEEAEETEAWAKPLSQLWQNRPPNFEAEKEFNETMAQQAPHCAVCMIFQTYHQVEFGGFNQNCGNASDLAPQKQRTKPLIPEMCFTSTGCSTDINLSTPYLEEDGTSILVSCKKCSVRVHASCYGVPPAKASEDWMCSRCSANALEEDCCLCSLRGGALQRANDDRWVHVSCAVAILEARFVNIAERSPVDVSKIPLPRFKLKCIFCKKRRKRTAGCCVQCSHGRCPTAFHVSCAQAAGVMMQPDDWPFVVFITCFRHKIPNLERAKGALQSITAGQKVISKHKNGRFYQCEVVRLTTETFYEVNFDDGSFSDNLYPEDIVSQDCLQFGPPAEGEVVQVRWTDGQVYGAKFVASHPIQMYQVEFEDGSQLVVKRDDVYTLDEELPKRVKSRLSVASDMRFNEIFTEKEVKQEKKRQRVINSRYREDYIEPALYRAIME
G9a inh-1 = blocks human histone lysine methyltransferase G9a. 350,000 compounds, 8.8% hits. G9a H3K9 monomethylation, AlphaScreen, 2 h. AID 504332. Potency, µM (series often up to 102 µM), for inactives: at the top dose activity, negative = inhibition, usual class: inhibitors; further: potency means the concentration at half of the fitted maximal effect; on the % scale 0 is the no-effect control and ±100 the full control effect; nearly all actives have a fitted effect of over 75% in size
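Chemiluminescent proximity detection of H3K9 monomethylation, read after 10 min bead incubation in the dark. Reaction: 20 nM G9a, 500 nM biotin-H3K9 peptide, 20 uM SAM cofactor, 2 h, room temperature, following 15 min enzyme-compound preincubation.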
HP1b chromo inh = HP1-beta chromodomain-methylated histone interaction inhibition; P83916; 390,000 compounds, 0.56% hits; Potency, µM (doses to about 114 µM), without a hit: at the top dose activity change, negative = inhibition, hits mostly inhibitors; AlphaScreen HP1-beta / biotin-H3K9me3 peptide binding; further: potency means the concentration at half of the fitted maximal effect; nearly all actives have a fitted effect of over 70% in size
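Compound inhibition of the preformed complex between 50 nM HP1-beta and 50 nM biotinylated H3K9me3 peptide was read by AlphaScreen. Buffer was PBS pH 7.4 with 0.01% Tween-20. Incubations ran 30 min at room temperature, with 10 ug/mL donor/acceptor beads.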
Sfp inh = blocks B. subtilis Sfp PPTase activity; Biochemical Sfp PPTase activity, qHTS; Potency, µM, for the others: largest response in the series, negative = inhibition, usual class: inhibitors; 310,000 compounds, 3.5% hits; AID 1490;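 further: the enzyme is Sfp with the accession as filed and its product quenches rhodamine fluorescence; potency means the concentration at half of the fitted maximal effect; 0% = enzyme reaction without inhibitor and -100% = no enzyme wells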
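Step 1, compound plus 15 nM Sfp-PPTase, 15 min, room temperature. Step 2, add rhodamine-CoA (5 uM) and BHQ-2-YbbR (12.5 uM). Step 3, read 525/598 nm fluorescence at 0 and 30 min.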
BAZ2B block = blocks human BAZ2B | Q9UIF8 | 360,000 compounds, 4.4% hits | AID 504333 | AlphaScreen BAZ2B-H3K14Ac peptide displacement | Potency, µM (top dose mostly 114 µM), for inactives: top-dose activity change, negative = inhibition, most hits filed as inhibitors; further: potency means the concentration at half of the fitted maximal effect; on the % scale 0 is the no-effect control and ±100 the full control effect; nearly all actives have a fitted effect of over 60% in size
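Multi-concentration screen (max 110 uM) measuring displacement of acetylated histone H3 peptide from BAZ2B by AlphaScreen, using 50 nM protein, 50 nM peptide and 10 ug/mL streptavidin donor plus Ni-chelate acceptor beads.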
JMJD2E inh = confirmation of inhibitors of human JMJD2E demethylase. shares compounds with JMJD2A Tudor. Recombinant JMJD2E, FDH-coupled NADH fluorescence (FDH is formaldehyde dehydrogenase). Potency, µM (doses to about 56.8 µM), without a hit: at the top dose activity change, negative = inhibition, usual class: inhibitors. 140 compounds, 93% hits. AID 2677
FDH counter = counter-screen for JMJD2E inhibitors: Pseudomonas putida formaldehyde dehydrogenase | shares compounds with JMJD2A Tudor | FDH enzyme assay, NADH fluorescence kinetic | Potency, µM (series often up to 56.7 µM), for inactives: at the top dose activity, negative = inhibition, most hits filed as inhibitors | 140 compounds, 10% hits
G9a inh-2 = inhibits human G9a histone lysine methyltransferase, hit confirmation | shares compounds with JMJD2A Tudor | G9a H3K9 monomethylation, AlphaScreen, 2 h | Potency, µM, actives largely listed as inhibitors | 370 compounds, 89% hits; further: potency means the concentration at half of the fitted maximal effect; nearly all actives have a fitted effect of over 65% in size
RGS4 confirm = confirmation of human RGS4 inhibitors | shares compounds with JMJD2A Tudor | RGS4 GAP activity, Transcreener GDP fluorescence polarization | Potency, µM, usual class: inhibitors | 25 compounds, 80% hits
An asterisk follows results filed as active; ? = inconclusive; · = no result shown; [ ] = remark or other dose. The call rests on the fitted dose curve; in most records, active means well fitted curve in the direction sought with a large enough effect; inconclusive means small, poorly fitted or top-dose-only effect, or another doubt; inactive means no such curve, though single readings can be large; an effect the other way counts as inactive or inconclusive.

SMILES	JMJD2A Tudor	G9a inh-1	HP1b chromo inh	Sfp inh	BAZ2B block	G9a inh-2	others
O=C(COc1ccc(Cl)cc1)Nc1sc2c(c1C(=O)Nc1cccc(Cl)c1)CCCC2	71µM*	1.8µM*	?	·	?	3.6*
Cc1ccccc1NCc1ccc(O)c2ncccc12	28µM*	1.1µM*	?	3%	50µM*	·	JMJD2E inh=1.4µM*;FDH counter=-13%
CCOCCc1nnc(NC(=O)C(=O)c2cc(C)n(-c3cccc(Cl)c3)c2C)s1	-6%	-35%[59 µM]	35%	·	4%	·
COc1ccc(NC(=O)C(Cc2cc(C)cc(C)c2)C(C)C(=O)O)cc1 (stereo unspecified)	-6%	12%[59 µM]	43%	11%	1%	·
COc1cccc(CNC(=O)Cn2nc3c(cc2=O)CCCC3)c1OC	0%	14%[59 µM]	14%[57 µM]	·	6%	·
NCCCNc1ccc(Br)cn1	-9%	·	26%	·	·	·
O=C(Nc1ccc(N2CCCC2)cc1)c1cccc(-c2cc3ccccc3oc2=O)c1	28µM*	1.6µM*	8.9µM*	16µM*	?	1.1*
N=c1n(CCN2CCCCC2)c2ccccc2n1CC(O)COc1ccccc1 (stereo unspecified)	-1%	14%[2.33 µM]	43%	17%	-10%	·
COc1ccc(-c2cc(C(F)(F)F)nc(-n3cc(Cl)cn3)n2)cc1	-20%	11%[12.7 µM]	28%	?	8%	·
CCOc1ccc(CC(=O)Nc2sc(Cc3ccccc3)cc2C(N)=O)cc1OCC	?	2.5µM*	?	28µM*	-1%	6.3*
c1ccc(-c2nnc(CN3CCN(c4ccccn4)CC3)o2)cc1	-19%	6%[59 µM]	19%	·	-3%	·
CC(OC(=O)c1cccc(S(=O)(=O)N2CCOCC2)c1)C(=O)NC1CCCCC1C (stereo unspecified)	-1%	?	50%	·	24%	35*
Cc1cccc(NC(c2ccc(C)s2)c2ccc3ccc(C)nc3c2O)n1 (stereo unspecified)	-4%	1.8µM*	-2%	-3%	8%	0.4*
COc1ccc(-c2nsc(SCC(=O)Nc3ccc4c(c3)OCO4)n2)cc1	4%	?	50%	-16%	6%	·
COc1ccccc1/C=C1\SC(=O)N(CCC(=O)NCCCn2ccnc2)C1=O	-4%	·	26%	3%	?	·
C=CCn1c(SCC(=O)C(C)(C)C)nnc1-c1cccs1	-7%	-42%[59 µM]	24%	-17%	6%	·
O=C(NNc1nc2ccc(Cl)cc2s1)c1cc(-c2cccs2)nc2ccccc12	?	-9%	49%	-4%	-34%	·
CCN(CC(=O)N1CCN(Cc2ccccc2)CC1)S(=O)(=O)c1ccc(C)cc1	-10%	4%	25%	3%	-19%	·
O=[N+]([O-])c1cc([N+](=O)[O-])c(Oc2cccc3c2CCCC3)cc1NN1CCCCC1	-34%	·	0%	·	·	·
C=CCOc1c(Cl)cc(CNc2ccc(N(C)C)cc2)cc1OC	18µM*	1.8µM*	16µM*	3.5µM*	25µM*	5.6*
COc1ccc(CN2CCc3ccccc3C2)cc1Br	28µM*	2.2µM*	-27%	79µM*	50µM*	11*
CCCOc1ccc(C2/C(=C(\O)c3c(C)[nH]c(C(=O)OC)c3C)C(=O)C(=O)N2CCN(C)C)cc1 (stereo unspecified)	?	?	7%	-12%	-11%	·
CCOC(=O)c1sc(NC(=O)c2ccc(OC(C)=O)cc2)nc1C	0%	0%	22%	18%	-18%	·
CCN1c2ccccc2NC2N=C(OC)C(c3ccccc3)C21 (stereo unspecified)	50µM*	?	?	3%	45µM*	11*
C=CCNC(=O)C(=O)NCCOc1ccccc1Cl	6%	-11%[59 µM]	38%	-7%	11%	·
SMILES	JMJD2A Tudor	G9a inh-1	HP1b chromo inh	Sfp inh	BAZ2B block	G9a inh-2	others
CCOc1ccc(NC(=O)c2c(NCc3cccnc3)sc3c2CCCC3)cc1	22µM*	2.8µM*	-11%	·	-29%	1.6*
O=C(Nc1ccc(N2CCCC2)cc1)c1ccccc1F	?	1.8µM*	-7%	?	?	2.8*
Oc1ccc(CNc2ccccc2)c2cccnc12	79µM*	1.3µM*	?	21%	32µM*	·	JMJD2E inh=2µM*;FDH counter=-21%
COc1ccc(OC)c(/C=N/n2c(COc3ccccc3)n[nH]c2=S)c1	-13%	?	44%	0%	3%	·
OCc1ccccc1NC(=S)Nc1cccnc1	-4%	-6%	13%	11%	-6%	·
CC(=O)Nc1c(O)cc(Br)c2nonc12	-18%[57.1 µM]	·	16%[57 µM]	·	·	·
CCOC(=O)c1ccccc1NC(=O)N(Cc1ccc(C)cc1)Cc1cccn1-c1nnc(N2CCCC2=O)s1	10%	0.79µM*	43%	·	-2%	?
CCOc1ccc(NC(=O)C/C(C)=N/NC(=O)c2cnccn2)cc1	-1%	6%[0.501 µM]	33%	-25%	?	·
CC/C=C\C[C@H]1C(=O)CC[C@@H]1CC(=O)O	·	·	·	8%	·	·
COC(=O)c1ccc(COC(=O)CCNS(=O)(=O)c2ccc(C)c(C)c2)cc1	5%	-8%	42%	·	3%	·
O=C(O)CCc1ccc(-c2ccccc2)n1NC(=O)c1ccco1	-18%	?	16%	-20%	-2%	·
Cc1nc(NC(=O)CSc2ccccc2N)sc1C	-18%	?	1%	-21%	-39%	18*
Cn1nc(C(=O)Nc2nc(-c3ccccn3)cs2)c2ccccc2c1=O	22µM*	4.5µM*	?	·	18µM*	·	RGS4 confirm=11*
O=C(Nc1ccc(N2CCCC2)cc1)c1cccc(F)c1	50µM*	?	?	-26%	?	1.6*
CC(=O)NC(CCS(C)(=O)=O)C(=O)Nc1ccccc1C (stereo unspecified)	-22%	-16%[59 µM]	19%	-8%	-2%	·
Cc1cc(NC2=CC(=O)C(=O)c3ccccc32)no1	-17%	·	3%	·	·	·
